Results taken from PubChem BioAssay (Tox21).
A number with no mark means an inactive call. Results filed as inconclusive are left out. A call without a number means that no potency is given here. The source made the active and inactive calls. Unless noted, calls follow the shape of the dose curve; as a rule, active = well fitted curve in the direction sought with a large enough effect in the repeat runs; inconclusive = weak or mixed curves; inactive = no such curve, though single readings can be large; an effect the other way counts as inactive or inconclusive.

Assays:
[1] = qHTS assay to identify small molecule agonists of the estrogen receptor alpha (ER-alpha) signaling pathway in the presence of an antagonist - cell viability counter screen (AID 1259386);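 also: cells exposed to compounds for 22 h at 37 °C before the viability read; nearly all actives have a fitted effect of over 30% in size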; also: potency is read from the fitted curve at half-maximal effect
Method in brief: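 VM7Luc4E2 cells (endogenous full-length ER-alpha, 4×ERE-luciferase) were held 5 days in phenol red-free medium with 10% charcoal-stripped FBS, plated, then given 10.0nM ICI-182,780 and compounds at 15 concentrations for 22hr at 37C; viability read by CellTiter-Fluor fluorescence.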

[2] = biological target: Progesterone receptor (Homo sapiens) (UniProt P06401); test: qHTS assay to identify small molecule antagonists of the progesterone receptor (PR) signaling pathway (AID 1346795; active = well fitted inhibition curve with a large enough effect in the signal ratio in the repeat runs, not every such curve was filed as active; the % refers to the signal ratio)
Chain of Progesterone receptor (Homo sapiens) (P06401 whole entry, looked up): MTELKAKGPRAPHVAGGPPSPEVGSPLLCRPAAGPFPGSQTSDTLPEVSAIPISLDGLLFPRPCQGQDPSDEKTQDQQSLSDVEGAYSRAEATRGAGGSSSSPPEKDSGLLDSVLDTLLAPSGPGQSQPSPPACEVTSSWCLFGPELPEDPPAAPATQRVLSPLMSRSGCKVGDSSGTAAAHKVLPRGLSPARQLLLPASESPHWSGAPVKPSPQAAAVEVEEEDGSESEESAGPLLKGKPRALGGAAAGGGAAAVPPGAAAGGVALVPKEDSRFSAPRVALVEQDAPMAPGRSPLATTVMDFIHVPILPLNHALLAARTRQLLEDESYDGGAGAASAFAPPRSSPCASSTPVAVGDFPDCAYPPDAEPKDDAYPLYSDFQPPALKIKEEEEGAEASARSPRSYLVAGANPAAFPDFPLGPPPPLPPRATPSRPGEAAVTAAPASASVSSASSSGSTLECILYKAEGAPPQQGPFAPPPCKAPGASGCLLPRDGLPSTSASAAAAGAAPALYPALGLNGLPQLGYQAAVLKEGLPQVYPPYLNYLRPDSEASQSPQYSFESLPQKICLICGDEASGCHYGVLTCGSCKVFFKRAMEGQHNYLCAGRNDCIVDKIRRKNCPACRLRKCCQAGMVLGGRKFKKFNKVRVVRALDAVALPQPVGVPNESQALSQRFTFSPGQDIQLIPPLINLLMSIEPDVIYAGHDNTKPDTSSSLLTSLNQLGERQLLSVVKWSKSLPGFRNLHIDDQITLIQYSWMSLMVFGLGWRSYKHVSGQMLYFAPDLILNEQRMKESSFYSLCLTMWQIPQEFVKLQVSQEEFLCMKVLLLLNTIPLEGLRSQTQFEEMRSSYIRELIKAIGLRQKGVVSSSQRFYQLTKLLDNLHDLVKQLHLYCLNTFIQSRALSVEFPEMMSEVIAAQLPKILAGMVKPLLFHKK
Method in brief: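 PR-UAS-bla HEK293T cells carrying a UAS-driven beta-lactamase reporter were plated in medium with 2% charcoal-stripped FBS and rested 6 hr at 37C. Compounds were added with 1 nM R5020 (final) for 16 hr, then FRET substrate loaded 2 hr at room temperature.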

[3] = qHTS assay to identify small molecule antagonists of the TGF-beta/Smad signaling pathway - cell viability counter screen (AID 1346824); also: nearly all actives have a fitted effect of over 50% in size
Method in brief: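 Cytotoxicity counter-screen run in the same wells as the beta-lactamase Smad reporter read: CellTiter-Glo luminescence after 30 min at room temperature. HEK 293T SBE-bla cells had 5 hr compound exposure at 37 C with TGF-beta1 (0.25 ng/mL stock).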

[4] = qHTS assay to identify small molecule agonists of the TGF-beta/Smad signaling pathway - cell viability counter screen (AID 1346829); also: top concentration of the series differs between compounds; nearly all actives have a fitted effect of over 45% in size
Method in brief: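 In parallel with the Smad reporter read, viability of HEK 293T cells stably carrying SBE-bla is quantified by ATP luminescence following 5 hr compound treatment.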

[5] = qHTS assay to identify small molecule agonists of the TGF-beta/Smad signaling pathway (AID 1346859; active = well fitted activation curve with a large enough effect in the signal ratio in the repeat runs, not every such curve was filed as active; the % refers to the signal ratio; also: series mostly up to about 77 µM)
Method in brief: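 HEK 293T cells stably carrying a beta-lactamase reporter driven by the Smad binding element were seeded overnight, exposed to DMSO-dissolved compounds for 5 hr at 37 C, 5% CO2, then loaded with FRET substrate for 2 hr at room temperature.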

[6] = biological target: Thyrotropin-releasing hormone receptor (Homo sapiens) (UniProt P34981); test: qHTS assay to identify small molecule antagonists of the thyrotropin-releasing hormone receptor (TRHR) signaling pathway (AID 1346877; active = well fitted inhibition curve with a large enough effect in the repeat runs, not every such curve was filed as active; also: series mostly up to about 51 µM)
Chain of Thyrotropin-releasing hormone receptor (Homo sapiens) (P34981 whole entry, looked up): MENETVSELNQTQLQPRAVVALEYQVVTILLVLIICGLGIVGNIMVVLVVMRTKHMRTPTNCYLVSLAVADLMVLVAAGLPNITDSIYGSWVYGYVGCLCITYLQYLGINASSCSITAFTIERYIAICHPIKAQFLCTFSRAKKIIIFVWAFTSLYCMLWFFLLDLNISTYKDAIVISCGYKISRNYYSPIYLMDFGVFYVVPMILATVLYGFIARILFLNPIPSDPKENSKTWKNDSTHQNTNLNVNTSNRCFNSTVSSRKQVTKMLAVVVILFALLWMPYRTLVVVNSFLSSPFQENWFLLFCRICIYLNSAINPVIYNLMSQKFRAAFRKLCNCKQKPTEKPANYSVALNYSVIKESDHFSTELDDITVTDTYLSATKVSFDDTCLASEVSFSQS
Method in brief: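 TRHR-expressing HEK293 cells were seeded, cultured 18 h at 37 °C, then loaded with calcium dye for 2 h. Compounds were pre-incubated 5 min at room temperature before 1 nM TRH (final) was added, and kinetic fluorescence was recorded for 3 min.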

[7] = biological target: Thyrotropin-releasing hormone receptor (Homo sapiens) (UniProt P34981); test: qHTS assay to identify small molecule agonists of the thyrotropin-releasing hormone receptor (TRHR) signaling pathway (AID 1346891; calls by dose curve; also: series mostly up to about 58 µM)
Method in brief: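 TRHR-expressing HEK293 cells were plated 18 h at 37 °C/5% CO2, loaded with calcium dye 2 h at 37 °C, then given compound in DMSO; fluorescence was read kinetically for 3 min at 1 s intervals.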

[8] = Human pregnane X receptor (PXR) small molecule agonists, qHTS cell viability counter screen (AID 1346977); also: nearly all actives have a fitted effect of over 50% in size
Method in brief: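 PXR-Luc HepG2 cells in medium with 5% charcoal-stripped FBS were pre-incubated 5hr, then exposed to compounds for 24hr at 37C. Viability was read in the same wells by CellTiter-Fluor fluorescence, reagent added after 23hr with a 1hr incubation.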

[9] = Caspase-3/7 induction in HepG2 cells by small molecules, qHTS assay (AID 1346978); also: nearly all actives have a fitted effect of over 15% in size
Method in brief: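 Caspase-3/7 induction was measured by Caspase-Glo 3/7 luminescence (30 min, room temperature) after a 17 hr compound exposure of wild-type HepG2 cells seeded at 2,000 per well and pre-incubated 5 hr.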

[10] = Caspase-3/7 induction in CHO-K1 cells by small molecules, qHTS assay (AID 1346980); also: nearly all actives have a fitted effect of over 15% in size
Method in brief: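 Luminescent Caspase-Glo 3/7 read (30min, room temperature) quantified apoptosis induction. Cells were wild-type CHO-K1, treated with compound for 17hr at 37 C and 5% CO2.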

[11] = Caspase-3/7 induction in HepG2 cells by small molecules, qHTS cell viability counter screen (AID 1346981); also: series mostly up to about 92 µM; nearly all actives have a fitted effect of over 30% in size
Method in brief: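 Wild-type HepG2 cells (2,000/well) were allowed to settle for 5 hr at 37 C, 5% CO2, then dosed with compounds in DMSO by pin transfer. After 16 hr at 37 C, CellTiter-Fluor was added and fluorescence read 1 hr later.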

[12] = biological target: Nuclear receptor subfamily 1 group I member 2 (Homo sapiens) (UniProt O75469); test: Human pregnane X receptor (PXR) small molecule agonists, qHTS assay (AID 1346982); also: nearly all actives have a fitted effect of over 35% in size; also: potency is read from the fitted curve at half-maximal effect
Chain of Nuclear receptor subfamily 1 group I member 2 (Homo sapiens) (O75469 whole entry, looked up): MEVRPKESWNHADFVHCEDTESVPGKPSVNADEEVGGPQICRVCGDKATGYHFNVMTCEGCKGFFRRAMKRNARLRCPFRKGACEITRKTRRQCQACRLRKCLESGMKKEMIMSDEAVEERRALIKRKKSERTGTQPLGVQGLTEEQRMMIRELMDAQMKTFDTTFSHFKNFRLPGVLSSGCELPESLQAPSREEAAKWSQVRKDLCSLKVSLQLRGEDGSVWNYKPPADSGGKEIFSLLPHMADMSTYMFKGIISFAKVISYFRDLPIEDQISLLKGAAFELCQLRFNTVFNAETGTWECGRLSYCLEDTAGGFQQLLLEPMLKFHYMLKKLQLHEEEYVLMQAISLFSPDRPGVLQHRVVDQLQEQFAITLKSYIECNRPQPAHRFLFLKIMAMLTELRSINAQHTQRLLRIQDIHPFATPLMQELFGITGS
Method in brief: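 PXR-Luc HepG2 cells (CYP3A4 promoter-driven luciferase) were seeded in medium with 5% charcoal-stripped FBS, left 5 hr at 37 C, then exposed to compounds in DMSO for 24 hr. Luminescence was read after ONE-Glo addition.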

[13] = biological target: Nuclear receptor subfamily 1 group I member 2 (Rattus norvegicus) (UniProt Q9R1A7); test: Rat pregnane X receptor (rPXR) activation by small molecules, qHTS assay (AID 1346983); conditions: rPXR luciferase reporter cells, One-Glo luminescence, 24 h; max activation: active compounds read high; also: nearly all actives have a fitted effect of over 20% in size
Chain of Nuclear receptor subfamily 1 group I member 2 (Rattus norvegicus) (Q9R1A7 whole entry, looked up): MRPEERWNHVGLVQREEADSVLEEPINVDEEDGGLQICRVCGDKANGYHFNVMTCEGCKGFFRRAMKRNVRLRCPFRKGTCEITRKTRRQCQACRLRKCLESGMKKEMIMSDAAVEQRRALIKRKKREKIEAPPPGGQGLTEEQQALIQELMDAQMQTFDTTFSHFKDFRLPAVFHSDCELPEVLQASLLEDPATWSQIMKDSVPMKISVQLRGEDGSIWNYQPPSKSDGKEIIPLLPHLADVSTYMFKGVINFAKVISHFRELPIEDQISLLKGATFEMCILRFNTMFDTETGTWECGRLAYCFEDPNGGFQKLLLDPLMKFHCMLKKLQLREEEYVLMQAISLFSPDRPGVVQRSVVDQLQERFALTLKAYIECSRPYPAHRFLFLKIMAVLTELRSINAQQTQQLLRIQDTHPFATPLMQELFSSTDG
Method in brief: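 Luminescent readout (One-Glo luciferase, 30 min room temperature) followed 24 hr compound treatment at 37 C of rPXR cells plated 2,000 per well and preincubated 5hr; qHTS format with compounds delivered in DMSO.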

[14] = biological target: Nuclear receptor subfamily 1 group I member 2 (Homo sapiens) (UniProt O75469); test: CYP3A4 induction through human pregnane X receptor (PXR) by small molecules, qHTS assay (AID 1346984); also: nearly all actives have a fitted effect of over 40% in size
Method in brief: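 DPX-2 cells (HepG2 co-transfected with PXR and CYP3A4 promoter-luciferase) treated with compounds 24 h at 37C; luciferin-IPA CYP3A4 substrate 3uM final added for 3 h, then One-Glo; luminescence read. qHTS format.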

[15] = biological target: Nuclear receptor subfamily 1 group I member 2 (Homo sapiens) (UniProt O75469); test: Human pregnane X receptor (PXR) activation by small molecules, qHTS assay (AID 1346985); also: nearly all actives have a fitted effect of over 40% in size
Method in brief: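 DPX-2 cells (HepG2 co-transfected with a PXR response element and a CYP3A4-promoter luciferase construct) were seeded at 2,000 per well, rested 5 hr at 37C, then exposed to DMSO-dissolved compounds for 24 hr. Activation was read as luciferase luminescence.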

[16] = biological target: Acetylcholinesterase (Homo sapiens) (UniProt P22303); test: Acetylcholinesterase (AChE) small molecule antagonists: colormetric cell-based qHTS assay (AID 1347395; calls by dose curve; also: nearly all actives have a fitted effect of over 30% in size; also: potency is read from the fitted curve at half-maximal effect)
Chain of Acetylcholinesterase (Homo sapiens) (P22303 whole entry, looked up): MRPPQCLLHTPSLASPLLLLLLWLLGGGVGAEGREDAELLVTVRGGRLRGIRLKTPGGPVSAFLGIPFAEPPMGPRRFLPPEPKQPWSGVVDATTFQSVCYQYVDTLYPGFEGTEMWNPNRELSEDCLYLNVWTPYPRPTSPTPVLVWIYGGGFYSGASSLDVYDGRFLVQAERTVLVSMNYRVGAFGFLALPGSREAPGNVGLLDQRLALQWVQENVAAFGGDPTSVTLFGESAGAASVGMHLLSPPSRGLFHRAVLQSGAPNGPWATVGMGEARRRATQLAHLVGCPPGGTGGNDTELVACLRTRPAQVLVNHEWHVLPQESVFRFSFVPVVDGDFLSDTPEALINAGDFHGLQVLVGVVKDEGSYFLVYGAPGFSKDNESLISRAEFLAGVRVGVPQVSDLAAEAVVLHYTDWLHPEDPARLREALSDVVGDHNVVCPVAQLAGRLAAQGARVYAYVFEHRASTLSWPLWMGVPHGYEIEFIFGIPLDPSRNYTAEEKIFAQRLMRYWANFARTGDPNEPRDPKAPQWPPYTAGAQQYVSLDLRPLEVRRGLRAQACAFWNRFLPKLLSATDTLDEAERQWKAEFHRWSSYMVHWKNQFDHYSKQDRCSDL
Method in brief: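 SH-SY5Y cells, plated overnight at 37 C, were exposed to compounds for 30 min at 37 C and 5% CO2. Acetylthiocholine plus DTNB was then added, and thiocholine from endogenous AChE was quantified colorimetrically after 90 min at 37 C.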

[17] = qHTS assay to identify small molecule antagonists of the progesterone receptor (PR) signaling pathway - cell viability counter screen (AID 1346798); also: series mostly up to about 92 µM; nearly all actives have a fitted effect of over 50% in size
Method in brief: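 PR-UAS-bla HEK293T cells in medium with 2% charcoal-stripped FBS were treated with compounds plus R5020 for 16 hr at 37C. Cell viability was then read by CellTiter-Glo luminescence after 30 min at room temperature in the same wells.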

[18] = qHTS assay to identify small molecule agonists of the progesterone receptor (PR) signaling pathway - cell viability counter screen (AID 1346799; calls by dose curve; also: nearly all actives have a fitted effect of over 45% in size)
Method in brief: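 PR-UAS-bla HEK293T cells, 3,000 per well in medium with 2% charcoal-stripped FBS, were preincubated 6 hr at 37C, then exposed to compounds for 16 hr; viability was read as CellTiter-Glo luminescence after 30 min at room temperature.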

[19] = biological target: Progesterone receptor (Homo sapiens) (UniProt P06401); test: qHTS assay to identify small molecule agonists of the progesterone receptor (PR) signaling pathway (AID 1346784; calls by dose curve; also: nearly all actives have a fitted effect of over 30% in size)
Method in brief: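 PR-UAS-bla HEK 293T cells carrying a UAS-driven beta-lactamase reporter were seeded in medium with 2% charcoal-stripped FBS, preincubated 6 hr at 37C, then exposed to compounds in DMSO for 16 hr; agonism was read by LiveBLAzer B/G FRET fluorescence.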

[20] = Caspase-3/7 induction in CHO-K1 cells by small molecules, qHTS cell viability counter screen (AID 1346979); also: nearly all actives have a fitted effect of over 35% in size; also: potency is read from the fitted curve at half-maximal effect
Method in brief: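 Wild-type CHO-K1 cells were seeded at 1,500 per well, rested 5hr at 37 C, then exposed to compounds in DMSO. After 16hr, CellTiter-Fluor reagent was added and fluorescence read 1hr later as the viability measure.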

Compound	Potency [1]	Potency [2]	Potency [3]	outcome [4]	outcome [5]	outcome [6]	outcome [7]	Potency [8]	Potency [9]	Potency [10]	Potency [11]	Potency [12]	max activation [13]	Potency [14]	Potency [15]	Potency [16]	Potency [17]	Potency [18]	Potency [19]	Potency [20]
C#C[C@]1(O)C=C[C@H]2[C@@H]3CCC4=CC(=O)CC[C@@H]4[C@H]3CC[C@@]21CC	inactive	inactive	inactive	inactive	inactive	inactive	inactive	inactive	inactive	inactive	inactive	29.8 µM (active)	-1.56%	inactive	inactive	inactive				
N#CCCC#N	inactive	inactive	inactive	inactive	inactive		inactive	inactive	inactive	inactive	inactive	inactive				inactive	inactive	inactive		
CC1COC2(c3ccccc3Cl)c3cc(Cl)ccc3NC(=O)CN12 (stereo unspecified)	inactive		inactive	inactive	inactive			inactive	inactive	inactive	inactive	23.7 µM (active)				inactive		inactive	inactive	
CC1(C)C(=O)NC(=O)NC1=O	inactive			inactive	inactive	inactive		inactive	inactive	inactive	inactive	inactive				inactive			inactive	
ClCC(Cl)(Cl)Cl	inactive	inactive	inactive	inactive				inactive	inactive	inactive	inactive	inactive				inactive	inactive	inactive		inactive
CCOC(=O)NC(=S)Nc1ccccc1NC(=S)NC(=O)OCC	inactive		inactive	inactive	inactive			inactive	inactive	inactive	inactive					inactive		inactive	inactive	
CCc1cc2c(s1)-n1c(C)nnc1CN=C2c1ccccc1Cl	inactive	inactive	inactive	inactive	inactive	inactive	inactive	inactive	inactive	inactive	inactive					inactive	inactive	inactive		inactive
CC1=NNC(=O)N(/N=C/c2cccnc2)C1	inactive		inactive	inactive	inactive	inactive	inactive	inactive	inactive	inactive	inactive	inactive				inactive	inactive		inactive	inactive
O=C1OC(c2ccc(O)c(S(=O)(=O)O)c2)(c2ccc(O)c(S(=O)(=O)O)c2)c2c(Br)c(Br)c(Br)c(Br)c21	inactive	inactive	inactive	inactive	inactive			inactive	inactive	inactive	inactive	inactive	-0.923%	inactive	inactive	inactive	inactive	inactive		
O=C(CCCN1CCC(n2c(=O)[nH]c3ccccc32)CC1)c1ccc(F)cc1	inactive		inactive	inactive	inactive				inactive	inactive	inactive	13.3 µM (active)	-1.58%	inactive	inactive	inactive			inactive	
Cc1nnc2n1-c1sc(CCC(=O)N3CCOCC3)cc1C(c1ccccc1Cl)=NC2	inactive	inactive	inactive	inactive				inactive	inactive	inactive	inactive	inactive				inactive	inactive			inactive
COP(N)(=S)Oc1ccccc1C(=O)OC(C)C (stereo unspecified)	inactive			inactive	inactive			inactive	inactive	inactive	inactive						inactive		inactive	
CCN(CC)C(=O)[C@@H]1C=C2c3cccc4[nH]cc(c34)C[C@H]2N(C)C1	56.7 µM (active)	inactive	inactive	inactive	inactive	inactive	inactive		inactive	inactive		80 µM (active)				73.8 µM (active)				89.8 µM (active)
C=C(C)[C@@H]1CC=C(C=O)CC1	inactive	inactive	inactive	inactive	inactive				inactive	inactive	inactive					inactive	inactive			
CCCSP(=S)(OCC)Oc1ccc(Cl)cc1Cl (stereo unspecified)	inactive		inactive	inactive	inactive	inactive	inactive	inactive	inactive	inactive	inactive	30.6 µM (active)				inactive	inactive		inactive	inactive
CN1CCN(C(=O)O[C@H]2c3nccnc3C(=O)N2c2ccc(Cl)cn2)CC1	inactive		inactive	inactive	inactive	inactive	inactive	inactive	inactive	inactive	inactive		2%			inactive	inactive		inactive	inactive
CC1CCC(=O)O1 (stereo unspecified)	inactive		inactive	inactive	inactive	inactive	inactive	inactive	inactive	inactive	inactive					inactive		inactive	inactive	inactive
O=[N+]([O-])c1ccc(CBr)cc1	inactive		inactive	inactive	inactive	inactive	inactive		inactive	inactive	inactive	inactive				inactive	inactive		inactive	inactive
CNCC(=O)c1ccc(O)c(O)c1	inactive	inactive	inactive	inactive	inactive		inactive	inactive	inactive	inactive	inactive	inactive				inactive	inactive	inactive		
